# From PubChem
# PvdQ acylase: blocks Pseudomonas aeruginosa PvdQ acylase activity. inhibition, % at 10 µM. actives 0.063% (n = 340,000). purified PvdQ acylase, fluorescence plate reader. AID 488965; in the data active = inhibition above about 30%, passing the limit was not always enough; inconclusive = no clear call, values can overlap the other calls;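 note: 0% = vehicle neutral wells and 100% = reference inhibitor wells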
# PGC1a acetyl inh: modulators of PGC1a acetylation; U2OS PGC1a acetylation, AlphaScreen anti-acetyl-lysine; with virally co-expressed GCN5 acetyltransferase; actives 0.17% (n = 350,000); inhibition, % at 15.6 µM;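 active = every replicate shows inhibition of at least 40%; inconclusive = mean inhibition at least 40% but some replicate below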;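 note: 0% = neutral control wells and 100% = positive control wells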
# C2C12 statin: suppression of simvastatin myotoxicity | C2C12 myotubes + simvastatin, ATP luminescence, 48 h; scaled: DMSO 0, geranylgeraniol control 100 | rescue of ATP level, % at 7.49 µM | actives 0.78% (n = 330,000);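 active = mean ATP rescue above about 67%, or every replicate alone reaching that limit, limit read from the data, passing the limit was not always enough; inconclusive = no clear call, values can overlap the other calls; inactive = mean under the limit and some replicate under it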;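 note: myotubes were challenged with 10 µM simvastatin during compound exposure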
# DENV2 CPE: DENV2-induced cell death inhibition. DENV2-infected cells, cytopathic effect rescue, plate reader. CPE inhibition, % at 9.99 µM. actives 1.7% (n = 350,000); in the data active = CPE inhibition above about 20%, passing the limit was not always enough; inconclusive = no clear call, values can overlap the other calls; tested in BHK-21 cells;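 note: 0% = median of neutral control wells and 100% = median of positive control wells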
# miR122 inh: blocks miR-122 activity in Huh7 sensor cells; actives 0.3% (n = 340,000); activation (reporter increase), % at 12.5 µM; Huh7 miR-122 Renilla luciferase sensor, 48 h; neutral wells = 0, positive control = 100;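 active = mean replicate activation score at least 90 and every replicate individually at or above 90; inconclusive = only one of the two criteria met; inactive = neither criterion met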;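 note: higher luciferase means less miR-122 activity so hits act as miR-122 inhibitors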
# Starred values were filed as active, the others as inactive; ? = inconclusive; . = no result shown; ! = not active in a repeat; [ ] = dose if it differs, or a comment. The list is not random: actives were taken first. Their share in the collection is about 2.2%.
SMILES,PvdQ acylase,PGC1a acetyl inh,C2C12 statin,DENV2 CPE,miR122 inh
Cc1noc(C)c1S(=O)(=O)Nc1ccc2c(c1)C(=O)N([C@@H](C)CO)C[C@@H](C)[C@H](CN(C)C(=O)C1CCCCC1)OCCCC[C@@H](C)O2,.,-10,.,16,-14[16.7 µM]
C[C@@H]1CN([C@H](C)CO)S(=O)(=O)c2ccc(C#Cc3ccccc3)cc2O[C@@H]1CN(C)C(=O)CN(C)C,.,-12,2,40*!,-16
N#Cc1cnn(Cc2ccc(Cl)cc2)c1N,-3,13,-3,.,0
COc1ccc(NC(=O)c2ccc(F)cc2)cc1S(=O)(=O)Nc1cc(C)ccc1Br,-10,.,.,.,.
Cc1cc2c(cc1C)/C(=C\C(N)=O)NC(C)(C)C2,-6,-1,142*,.,3
CCOc1cc(N2CCOCC2)c(OCC)cc1NC(=O)[C@H](C)NC(=O)c1ccco1,-8,.,-7,37*,3
Cc1cccc(Cl)c1OCCN1CCCC1,-3,-7,-8,70*,3
C[C@H](CO)N1C[C@H](C)[C@H](CN(C)Cc2ccc(-c3ccccc3)cc2)Oc2ccc(NS(=O)(=O)c3cccs3)cc2CC1=O,.,0,11,51*,8[16.7 µM]
CCCCCCCC(=O)Nc1cc(C(=O)NCc2ccc(C)cc2)ccc1N1CCC2(CC1)CC(c1ccccc1)=NO2,-12,-3,-7,27*,2
COc1ccc2c3c(n(C)c2c1)[C@H](CO)N(Cc1nccs1)CC31CN(C(C)=O)C1,.,1,.,-7,.
CCCNC(=O)[C@H]1[C@H](CO)[C@H]2Cn3c(ccc(-c4ccccc4F)c3=O)[C@@H]1N2C(=O)CC,.,.,-13,?,1[16.7 µM]
CCn1c(N)c(C(=O)N2CCOCC2)sc1=S,-19,5,129*,.,3
CCCN(C)C[C@H]1OCCCC[C@H](C)Oc2ccc(NC(=O)CCC(F)(F)F)cc2C(=O)N([C@H](C)CO)C[C@@H]1C,.,4,16,-5,11[16.7 µM]
O=C(c1ccccc1)c1nn(-c2ccccc2)c(=O)cc1C(F)(F)F,-9,-23,19,.,15
CO[C@@H]1CN(C)C(=O)c2cc(NC(=O)CC(F)(F)F)ccc2OC[C@H](C)N(C(C)=O)C[C@H]1C,.,7,.,10,.
COc1ccccc1S(=O)(=O)N[C@H]1C=C[C@H](CC(=O)NCc2cccc(F)c2)O[C@H]1CO,.,-1,-1,28*,.
CCn1c(C)cc2c(c1=O)C(c1ccncc1)C(C#N)=C(N)O2 (stereo not given),1,.,23,.,-14
Cc1cccc(S(=O)(=O)N2C[C@H]3[C@@H](c4ccccc42)[C@@H](CO)N3C(=O)c2ccccc2)c1,.,-4,-17,57*,42[16.7 µM]
CC1CC2=C(C(=O)O1)C(c1ccc(Cl)cc1)Nc1ccccc1N2 (stereo not given),10,.,.,88*,.
Cc1nnc(NC(=O)C2CCCN(S(=O)(=O)c3ccccc3C(F)(F)F)C2)s1 (stereo not given),-7,-18,-4,.,3
O=c1[nH]nc(Cc2ccc(Cl)cc2Cl)c2ccccc12,-17,2,140*,.,-10
C[C@H]1CN([C@@H](C)CO)C(=O)c2cccc(NC(=O)c3cnccn3)c2O[C@H]1CN(C)Cc1ccc(Cl)c(Cl)c1,.,-4,10,23*,35[16.7 µM]
Cc1ccc(Cl)cc1NC(=O)COC(=O)CC1CC2CCC1C2 (stereo not given),-18,-7,112*,.,-7
CCOC(=O)c1[nH]c2ccc(OC)cc2c1NC(=O)c1ccc2c(c1)OCO2,-4,-55,2,.,6
CNC[C@H]1Oc2ccc(NS(=O)(=O)c3ccc(C)cc3)cc2CC(=O)N([C@@H](C)CO)C[C@H]1C,.,1,42,.,2[16.7 µM]
SMILES,PvdQ acylase,PGC1a acetyl inh,C2C12 statin,DENV2 CPE,miR122 inh
CO[C@@H]1CN(C)C(=O)c2ccc(NC(=O)Nc3cc(F)ccc3F)cc2OC[C@H](C)N(C(=O)c2ccccn2)C[C@H]1C,.,2,-1,26*,.
C[C@H](CO)N1C[C@H](C)[C@H](CN(C)S(=O)(=O)c2cccs2)Oc2c(NC(=O)Nc3ccccc3)cccc2C1=O,.,-12,.,.,-1[16.7 µM]
COC(=O)c1[nH]c2ccccc2c1NC(=O)/C=C/c1ccc2c(c1)OCO2,-11,-4,.,38*,-3
CN(C)C(=O)c1ccc(-c2ccc([C@@H]3[C@@H](CO)N(C(=O)C4CCC4)[C@H]3C#N)cc2)cc1,.,-5,7,50*,.
CCc1cc(C(=O)N2CCCC(CCC(=O)N3CCN(c4ccccn4)CC3)C2)no1 (stereo not given),-7,10,7,0,1
Cc1c(C(=O)Nc2ccc(C(=O)Nc3ccccc3)cc2)cccc1[N+](=O)[O-],11,-6,-4,26*,1
COc1ccc2c3c([nH]c2c1)[C@H](CO)N(Cc1cccc(F)c1)CC31CN(Cc2ccccn2)C1,.,.,.,23*,.
CCc1cc(OCCN(C)C)ccc1Cl,4,0,.,-2,.
C[C@H]1CN([C@@H](C)CO)C(=O)c2cc(C#CCN(C)C)cnc2O[C@@H]1CN(C)C(=O)Nc1ccccc1F,.,-1,0,-5,-5[16.7 µM]
COc1ccc(S(=O)(=O)Nc2ccc3c(c2)C(=O)N([C@@H](C)CO)C[C@@H](C)[C@H](CN(C)Cc2ccncc2)OCCCC[C@H](C)O3)cc1,.,0,.,-3,11[16.7 µM]
C[C@@H]1CN([C@H](C)CO)C(=O)c2c(c3ccccc3n2C)-c2ccccc2CO[C@@H]1CN(C)Cc1cccc2c1OCCCO2,.,-12,.,28*,.
O=C(C[C@H]1C[C@@H]2c3cc(NS(=O)(=O)c4ccc(F)cc4)ccc3O[C@@H]2[C@@H](CO)O1)N1CCc2ccccc2C1,.,50*,-4,7,-6[16.7 µM]
O=C1NC(=S)SC1=Cc1ccc(Cl)cc1,-12,5,-12,22*,2
Cc1ccc(C(=O)N2CCN(c3ncccn3)CC2)cc1,-17,80*,3,10,11
C[C@@H]1CN([C@@H](C)CO)C(=O)c2cc(NC(=O)NC3CCCCC3)ccc2O[C@@H](C)CCCCO[C@@H]1CN(C)C(=O)Nc1ccc2c(c1)OCO2,.,2,.,-11,-6[16.7 µM]
O=C(C[C@@H]1CC[C@H]2[C@@H](COC[C@H](O)CN2Cc2ccc(C(F)(F)F)cc2)O1)NCCc1ccccc1,.,-7,25,1,-2[16.7 µM]
CC(C)CN1C(=O)CN(S(C)(=O)=O)CC1(C)C(=O)NC(C)C (stereo not given),.,.,.,27*,.
OC(CSc1nc(-c2ccccc2)c(-c2ccccc2)o1)CC(O)c1ccccc1 (stereo not given),.,5,.,30*,.
COCC(=O)Nc1ccc2c(c1)[C@H]1C[C@@H](CC(=O)OC)O[C@H](CO)[C@H]1O2,.,-1,-2,7,0[16.7 µM]
Cc1ccc(SCC(=O)NNC(=O)c2cncc(Br)c2)cc1,-12,-2,-6,34*,1
Cc1ccc(S(=O)(=O)Nc2ccc3c(c2)C(=O)N([C@@H](C)CO)C[C@@H](C)[C@@H](CN(C)C(=O)Nc2c(C)noc2C)OCCCC[C@@H](C)O3)cc1,.,-15,.,?,4[16.7 µM]
CCOC(=O)CNC(=O)N(C)[C@H]1C[C@H]2c3[nH]c4ccccc4c3CCN2C(=O)[C@H]1[C@H](C)O,.,-11,-3,24*,-3
